Rows were chosen to be rich in hits. Some 2.8% of all compounds tested hit in one or more screens of this group.
Fam108B inh: Fam108B inhibition, counter-screen for RBBP9 inhibitors | AID 1947 | inhibition, % at 9.51 µM | actives 0.33% (n = 300,000) | recombinant Fam108B, FP-Rh probe fluorescence polarization;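 active means inhibition above the screen mean inhibition plus 3 SD, computed separately per campaign, cut at about 18% in these data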;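 further: inhibitors lower polarization as less probe binds the enzyme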
PAFAH1B2 FP inh: blocks human PAF acetylhydrolase 1b catalytic subunit 2 | recombinant PAFAH1B2, FP-rhodamine activity probe, fluorescence polarization | inhibition, % at 3.39 µM | AID 492953 | actives 1.2% (n = 340,000);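 active means inhibition above the mean of all tested compounds plus 3 SD, cut at about 24% in these data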;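 further: 0% = enzyme with DMSO and 100% = wells lacking PAFAH1B2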
Target sequence (P68402 whole entry, looked up): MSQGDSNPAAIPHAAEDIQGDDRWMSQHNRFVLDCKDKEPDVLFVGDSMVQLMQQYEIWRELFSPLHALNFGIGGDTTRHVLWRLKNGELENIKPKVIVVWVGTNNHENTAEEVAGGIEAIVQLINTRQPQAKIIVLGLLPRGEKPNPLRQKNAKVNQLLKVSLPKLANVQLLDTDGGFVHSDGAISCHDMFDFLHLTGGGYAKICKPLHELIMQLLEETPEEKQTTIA
pPAFAH FP inh: inhibitors of human plasma PAF acetylhydrolase (pPAFAH); inhibition, % at 3.39 µM; recombinant pPAFAH, FP-rhodamine probe fluorescence polarization; actives 1.5% (n = 330,000);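 active means inhibition above the mean inhibition across the screen plus 3 SD, cut at about 25% in these data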;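 further: inhibitors block binding of the rhodamine activity-based probe so polarization drops; 0% = enzyme with DMSO and 100% = wells lacking pPAFAH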
PAFAH1B3 inh: PAFAH1B3 (human) inhibition; actives 0.28% (n = 340,000); inhibition, % at 3.39 µM; recombinant PAFAH1B3, FP-rhodamine probe, fluorescence polarization;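 active means inhibition above the screen-wide average of all tested compounds plus 3 SD, cut at about 25% in these data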;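 further: 0% = enzyme with DMSO only and 100% = wells lacking PAFAH1B3 protein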
PME-1 primary: blocks human protein phosphatase methylesterase 1. Q9Y570. recombinant PME-1, FP-Rh probe fluorescence polarization. inhibition, % at 5.9 µM. actives 0.53% (n = 320,000). AID 2130;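 active means inhibition above the campaign mean of all compounds plus 3 SD, cut at about 26% in these data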;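 further: competitive labeling of PME-1 active site by serine hydrolase directed probe; 0% = PME-1 with DMSO and 100% = wells lacking PME-1 enzyme; inhibitors block probe labeling so polarization falls and inhibition rises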
Target sequence (Q9Y570 whole entry, looked up): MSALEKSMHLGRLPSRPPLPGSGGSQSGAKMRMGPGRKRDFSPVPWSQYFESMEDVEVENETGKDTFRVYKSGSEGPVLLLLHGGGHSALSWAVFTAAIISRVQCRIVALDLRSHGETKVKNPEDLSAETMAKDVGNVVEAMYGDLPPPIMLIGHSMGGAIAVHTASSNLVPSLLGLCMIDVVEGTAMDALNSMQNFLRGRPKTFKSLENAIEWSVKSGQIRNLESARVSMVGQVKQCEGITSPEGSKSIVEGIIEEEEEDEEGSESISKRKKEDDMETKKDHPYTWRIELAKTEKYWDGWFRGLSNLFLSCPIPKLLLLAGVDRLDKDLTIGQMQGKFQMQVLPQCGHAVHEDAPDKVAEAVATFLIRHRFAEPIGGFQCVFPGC
PAFAH2 inh: PAFAH2 (human) inhibition | Q99487 | recombinant PAFAH2, FP-rhodamine activity probe, fluorescence polarization | inhibition, % at 3.39 µM | actives 0.99% (n = 340,000);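 active means inhibition above the mean over all tested compounds plus 3 SD, cut at about 30% in these data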;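 further: inhibitors block probe labeling of enzyme so polarization drops; 0% = enzyme with DMSO and 100% = wells lacking PAFAH2 protein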
Fam108b inh conf: confirmation of mouse Fam108b serine hydrolase inhibitors. shares compounds with Fam108B inh. recombinant Fam108b, FP-Rh probe fluorescence polarization. inhibition, % at 9.51 µM. actives 44% (n = 930);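 active means inhibition above a limit from the primary screen, the mean over all compounds plus 3 SD, cut at about 19% in these data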;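 further: 0% = median of active Fam108b wells and 100% = catalytically dead S170A mutant; inhibitors free the probe so polarization falls as inhibition rises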
Fam108b ABPP HTS: mouse ABHD17B inhibition | shares compounds with Fam108B inh | recombinant Fam108b, gel-based ABPP, fluorophosphonate probe | inhibition, % at 20 µM | actives 44% (n = 260) | AID 588649; in the data active means inhibition above about 40%
pPAFAH FP conf: pPAFAH (human) inhibition, confirmed; shares compounds with pPAFAH FP inh; recombinant pPAFAH, FP-Rh probe fluorescence polarization; inhibition, % at 3.39 µM; actives 72% (n = 2,300); AID 463230;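 active means mean inhibition of the triplicate above the hit cutoff set for the earlier primary screen, cut at about 25% in these data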;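 further: 0% = enzyme with DMSO and 100% = wells lacking pPAFAH enzyme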
PAFAH1B3 conf FP: PAFAH1B3 (human) inhibition, confirmed | recombinant PAFAH1B3, FP-Rh activity-based probe, fluorescence polarization | inhibition, % at 3.39 µM | actives 30% (n = 390) | shares compounds with PAFAH1B3 inh | AID 493032;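 active means average inhibition over triplicate runs above the hit cutoff set in the earlier primary screen, cut at about 25% in these data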;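 further: 0% = enzyme with DMSO and 100% = wells lacking PAFAH1B3 protein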
* hit, by the source's call; . = not tested or not shown.

SMILES	Fam108B inh	PAFAH1B2 FP inh	pPAFAH FP inh	PAFAH1B3 inh	PME-1 primary	PAFAH2 inh	pPAFAH FP conf	others
O=C(O)COc1ccc(/C=C2/SC(=S)N(Cc3ccccc3)C2=O)cc1	-3.6	4.3	53.9*	8.5	-8.9	12.1	19.3
O=C(CN1CCN(S(=O)(=O)c2ccc(Br)s2)CC1)N1CCCCC1	.	12.0	2.4	2.8	3.0	-5.0	.
O=C(O)c1ccccc1/C=N/Nc1ccc(S(=O)(=O)N2CCOCC2)cc1[N+](=O)[O-]	-4.6	9.1	3.3	5.7	7.2	-1.2	.
COc1ccccc1OCCNC(=O)C(CCSC)NS(=O)(=O)c1ccccc1F (configuration not stated)	1.3	0.2	7.2	4.7	-3.7	4.2	.
CCCC1Nc2ccc(C(=O)O)cc2C2C=CCC12 (configuration not stated)	25.3*	17.8	46.0*	31.8*	-22.1	44.1*	31.4*	Fam108b inh conf=0.6
CCN1CCN(C(=O)c2ccc3nc(-c4ccccc4)c(-c4ccccc4)nc3c2)CC1	-1.5	1.5	2.8	7.9	1.4	0.6	.
CC(C)Cc1csc(NC(=O)c2ccccc2Cl)c1C(=O)O	1.6	2.5	-0.2	1.8	-7.1	4.5	.
O=C(OCC(=O)c1ccc[nH]1)c1ccccc1	1.4	2.6	1.9	-0.8	9.8	13.9	.
N=C1/C(=C/c2ccc(-c3cccc(C(=O)O)c3)o2)C(=O)N=C2SC=C(c3ccccc3)N12	37.1*	26.3*	49.9*	26.6*	-11.8	32.0*	61.9*	Fam108b inh conf=18.4*
O=C1C(Nc2ccccc2)=C/C(=N/S(=O)(=O)c2cccs2)c2ccccc21	36.0*	37.9*	62.5*	62.2*	32.4*	49.3*	60.4*	Fam108b inh conf=56.5*
O=C1/C(=C/c2ccco2)SC(=S)N1C1CCS(=O)(=O)C1 (configuration not stated)	3.9	-4.5	57.3*	9.0	1.6	4.4	-0.3
CCCc1cc(=O)oc2cc(C)cc(OCC(=O)N[C@@H](CSCc3ccccc3)C(=O)O)c12	-3.9	1.6	16.6	-3.0	5.6	5.0	.
O=[N+]([O-])c1cccc(-c2csc(NN=Cc3cccc(O)c3)n2)c1	.	.	.	.	.	.	.	Fam108b ABPP HTS=0.0
COc1ccc(-c2oc3cc(OC(C)=O)cc(OC(C)=O)c3c(=O)c2OC)cc1	.	0.1	.	2.4	.	4.2	.
Nc1cc2nc3ccccc3oc-2cc1=O	8.8	4.0	36.0*	9.5	22.3	4.2	7.9
OCC(O)/C=N/Nc1nc(Nc2ccccc2)nc(Nc2ccccc2)n1 (configuration not stated)	9.1	-4.0	38.6*	-0.5	-6.2	1.1	20.0
COC(=O)c1cc(NCc2cccs2)ccc1N1CCOCC1	7.9	5.1	5.9	-5.0	3.2	13.1	.
N#C/C(=C/c1ccc(O)c(O)c1)c1nc2ccccc2[nH]1	26.6*	44.5*	63.4*	57.6*	28.7*	62.5*	79.0*	Fam108b inh conf=29.3*
Nc1c(S(=O)(=O)O)cc(NC(=O)c2ccccc2)c2c1C(=O)c1ccccc1C2=O	52.8*	34.4*	84.0*	49.4*	54.2*	53.8*	90.1*	Fam108b inh conf=49.6*
Cc1cc2c(N)cccc2nn1	25.0*	25.6*	72.9*	33.3*	57.9*	37.7*	5.7	Fam108b inh conf=15.8
Cc1ccc(OCCSCc2nc3ccccc3[nH]2)cc1	-5.2	10.9	5.2	-3.1	3.3	-2.9	.
O=C1C(Cl)=C(N2CCC(C(=O)O)CC2)C(=O)c2ccccc21	29.2*	22.5	12.8	41.3*	16.5	20.8	.	Fam108b inh conf=51.8*;Fam108b ABPP HTS=60.0*;PAFAH1B3 conf FP=32.1*
O=C(/C(=N/N=C/c1ccc(O)c(O)c1O)c1ccccc1)c1ccccc1	12.8	-11.0	79.7*	-14.3	16.3	4.2	84.6*
Brc1ccc(-c2csc(Nc3nc(-c4ccc(Br)cc4)cs3)n2)cc1	50.2*	16.7	1.9	33.7*	22.2	16.3	.	Fam108b inh conf=33.7*;Fam108b ABPP HTS=85.0*;PAFAH1B3 conf FP=21.6
CCc1cc(=O)oc2cc(C)c(CN3CCCCC3)c(O)c12	0.8	0.1	47.5*	4.1	1.8	5.1	9.2
SMILES	Fam108B inh	PAFAH1B2 FP inh	pPAFAH FP inh	PAFAH1B3 inh	PME-1 primary	PAFAH2 inh	pPAFAH FP conf	others
Cc1ccc(S(=O)(=O)Nc2cc(=O)[nH]c(SCc3ccccc3Cl)n2)cc1	-1.0	-0.8	-9.4	5.0	-10.2	-1.9	.
COC(=O)c1ccccc1NC1=C/C(=N\S(=O)(=O)c2ccc(C(=O)O)cc2)c2ccccc2C1=O	56.9*	52.6*	37.0*	70.9*	21.0	71.8*	39.4*	Fam108b inh conf=71.6*;Fam108b ABPP HTS=15.0
COc1ccc(/C=C(\C#N)c2n[nH]c(Cn3cncn3)n2)cc1	-0.6	.	-2.0	.	4.2	.	.
CNc1ncnc(Sc2nc(N)nc3nc[nH]c23)c1[N+](=O)[O-]	.	-1.4	.	2.7	.	6.2	.
CC(=O)N1CCN(CC(=O)Nc2cccc(S(=O)(=O)N3CCCCC3)c2)CC1	.	7.1	4.5	12.6	.	-5.1	.
O=C(COc1coc(CN2CCN(c3ccccc3)CC2)cc1=O)NC1CCCC1	0.3	0.2	2.1	-1.2	-1.7	-1.4	.
COCc1c(C(=O)N2CCN(CCOc3ccccc3)CC2)oc2ccccc12	.	-0.1	0.9	0.1	1.9	-4.0	.
N#Cc1c(N2CCCC(O)C2)nc(N)c2c(N)nc3c(c12)CC(=O)N3C12CC3CC(CC(C3)C1)C2 (configuration not stated)	19.2*	45.5*	44.5*	51.1*	11.2	46.2*	21.6	Fam108b inh conf=17.3
COc1cc(C(=O)OCC(=O)Nc2cc(C)on2)ccc1OCc1ccccc1Cl	-2.7	-1.0	-1.0	5.8	-4.8	14.3	.
CN1C(=O)NC(c2ccccc2[N+](=O)[O-])C2=C1CCCC2=O (configuration not stated)	67.8*	49.2*	72.0*	58.2*	84.3*	67.0*	17.4	Fam108b inh conf=24.0*
CCOc1ccc(OCCC(=O)OCC(=O)Nc2ccc(N3CCOCC3)cc2)cc1	5.6	-6.9	35.4*	11.4	3.2	-14.6	23.2
CC(C)(C)c1ccc(OCc2ccc(C(=O)N/N=C/c3ccc(O)c(O)c3)cc2)cc1	26.9*	-8.0	43.0*	16.6	16.5	2.0	73.8*
CC(=O)O[C@@H](C[C@@H](C)C1=C2C[C@H](O)C3[C@@]4(C)CCC(=O)C(C)(C)C4CC[C@]3(C)[C@@]2(C)CC1)[C@H]1OC1(C)C (some centres not stated)	.	4.6	.	8.0	.	3.0	.
CC1CC1C(=O)OCC(=O)Nc1ccc(N=Nc2ccccc2)cc1 (configuration not stated)	8.4	2.8	69.2*	4.5	12.5	84.5*	64.6*
